{"source": "paper PMC12820563", "about": "“FoxP3 forms a head-to-head dimer in vivo and stabilizes its multimerization on adjacent microsatellites”", "note": "In all, about 16,000 sequences were measured (“rpm ratio (pull-down/input)”: median about 0.5, highest 2% from about 5.5 on). The list comes from a sample in which the highest values are over-represented; it also holds similar and randomly drawn sequences."}
{"target": "T1, MBP-FoxP3dN (Mus musculus, UniProt Q99JB6 188-423)", "T1 sequence": "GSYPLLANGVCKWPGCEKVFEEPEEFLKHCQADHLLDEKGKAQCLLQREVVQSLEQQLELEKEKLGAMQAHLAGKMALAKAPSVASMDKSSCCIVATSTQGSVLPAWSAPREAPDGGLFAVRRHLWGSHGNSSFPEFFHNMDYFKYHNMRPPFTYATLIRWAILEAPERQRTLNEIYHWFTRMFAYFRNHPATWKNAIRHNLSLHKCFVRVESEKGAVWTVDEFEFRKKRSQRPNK", "experiment": "PD-seq (MBP pull-down with sequencing); 20 mM Tris-HCl pH 7.5, 100 mM NaCl, 1.5 mM MgCl2, 0.4 uM protein, 0.1 uM dsDNA library, 30 min, room temperature, amylose pull-down; high values mean tight binding", "conditions": "protein: recombinant; tags: His6-MBP; chain copies: 2; dsDNA, one strand shown", "summary_of_the_method": "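Mouse FoxP3 or FoxP1 fragment lacking the N-terminus, His6-MBP-tagged and expressed in E. coli, was incubated at 0.4 µM with 0.1 µM Klenow-filled degenerate double-stranded DNA library for 30 min at room temperature in Tris pH 7.5 buffer with NaCl and MgCl2. Complexes captured on amylose resin were washed three times and their DNA sequenced on Illumina. Binding is reads-per-million enrichment of pull-down over input, replicates pooled.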"}
{"sequence": "GATGATTGTTCTCCCAGCTGATGAATTAGAGAGTTCGAGTAAACAAATTTTCCTAATCTTTCTGTTCAAGCGCCATCTAC", "binding signal": "0.399 RPM ratio (pull-down/input)"}
{"sequence": "GATGATTGTTCTCCCAGCTGATGAATTTGATTTATCGAGTAAACAAATTTTCCTAATCTTTCTGTTCAAGCGCCATCTAC", "binding signal": "2.99 RPM ratio (pull-down/input)"}
{"sequence": "GATGATTGTTCTCCCAGCTGATGAATTTGTGTAGTCGAGTAAACAAATTTTCCTAATCTTTCTGTTCAAGCGCCATCTAC", "binding signal": "6.14 RPM ratio (pull-down/input)"}
{"sequence": "GATGATTGTTCTCCCAGCTGATGAATTACGTTGGTCGAGTAAACAAATTTTCCTAATCTTTCTGTTCAAGCGCCATCTAC", "binding signal": "1.3 RPM ratio (pull-down/input)"}
{"sequence": "GATGATTGTTCTCCCAGCTGATGAATTAACAACTTCGAGTAAACAAATTTTCCTAATCTTTCTGTTCAAGCGCCATCTAC", "binding signal": "0.722 RPM ratio (pull-down/input)"}
{"sequence": "GATGATTGTTCTCCCAGCTGATGAATTCAGCATCTCGAGTAAACAAATTTTCCTAATCTTTCTGTTCAAGCGCCATCTAC", "binding signal": "6.49 RPM ratio (pull-down/input)"}
{"sequence": "GATGATTGTTCTCCCAGCTGATGAATTTTCGCACTCGAGTAAACAAATTTTCCTAATCTTTCTGTTCAAGCGCCATCTAC", "binding signal": "0.504 RPM ratio (pull-down/input)"}
{"sequence": "GATGATTGTTCTCCCAGCTGATGAATTTTATTAGTCGAGTAAACAAATTTTCCTAATCTTTCTGTTCAAGCGCCATCTAC", "binding signal": "4.27 RPM ratio (pull-down/input)"}
{"sequence": "GATGATTGTTCTCCCAGCTGATGAATTCCGATCATCGAGTAAACAAATTTTCCTAATCTTTCTGTTCAAGCGCCATCTAC", "binding signal": "0.404 RPM ratio (pull-down/input)"}
{"sequence": "GATGATTGTTCTCCCAGCTGATGAATTCTTAAGTTCGAGTAAACAAATTTTCCTAATCTTTCTGTTCAAGCGCCATCTAC", "binding signal": "0.237 RPM ratio (pull-down/input)"}
{"sequence": "GATGATTGTTCTCCCAGCTGATGAATTTCTTTGCTCGAGTAAACAAATTTTCCTAATCTTTCTGTTCAAGCGCCATCTAC", "binding signal": "1.5 RPM ratio (pull-down/input)"}
{"sequence": "GATGATTGTTCTCCCAGCTGATGAATTACTATCGTCGAGTAAACAAATTTTCCTAATCTTTCTGTTCAAGCGCCATCTAC", "binding signal": "0.509 RPM ratio (pull-down/input)"}
{"sequence": "GATGATTGTTCTCCCAGCTGATGAATTTAGCATCTCGAGTAAACAAATTTTCCTAATCTTTCTGTTCAAGCGCCATCTAC", "binding signal": "6.55 RPM ratio (pull-down/input)"}
{"sequence": "GATGATTGTTCTCCCAGCTGATGAATTTATTCTATCGAGTAAACAAATTTTCCTAATCTTTCTGTTCAAGCGCCATCTAC", "binding signal": "0.549 RPM ratio (pull-down/input)"}
{"sequence": "GATGATTGTTCTCCCAGCTGATGAATTTTCTGTATCGAGTAAACAAATTTTCCTAATCTTTCTGTTCAAGCGCCATCTAC", "binding signal": "0.456 RPM ratio (pull-down/input)"}
{"sequence": "GATGATTGTTCTCCCAGCTGATGAATTTATTTGTTCGAGTAAACAAATTTTCCTAATCTTTCTGTTCAAGCGCCATCTAC", "binding signal": "6.33 RPM ratio (pull-down/input)"}
{"sequence": "GATGATTGTTCTCCCAGCTGATGAATTGGGGGAGTCGAGTAAACAAATTTTCCTAATCTTTCTGTTCAAGCGCCATCTAC", "binding signal": "0.355 RPM ratio (pull-down/input)"}
{"sequence": "GATGATTGTTCTCCCAGCTGATGAATTATATGTATCGAGTAAACAAATTTTCCTAATCTTTCTGTTCAAGCGCCATCTAC", "binding signal": "2.22 RPM ratio (pull-down/input)"}
{"sequence": "GATGATTGTTCTCCCAGCTGATGAATTCTTTACGTCGAGTAAACAAATTTTCCTAATCTTTCTGTTCAAGCGCCATCTAC", "binding signal": "0.372 RPM ratio (pull-down/input)"}
{"sequence": "GATGATTGTTCTCCCAGCTGATGAATTTTACGCGTCGAGTAAACAAATTTTCCTAATCTTTCTGTTCAAGCGCCATCTAC", "binding signal": "0.624 RPM ratio (pull-down/input)"}
{"sequence": "GATGATTGTTCTCCCAGCTGATGAATTCCCATGGTCGAGTAAACAAATTTTCCTAATCTTTCTGTTCAAGCGCCATCTAC", "binding signal": "0.262 RPM ratio (pull-down/input)"}
{"sequence": "GATGATTGTTCTCCCAGCTGATGAATTTTATATATCGAGTAAACAAATTTTCCTAATCTTTCTGTTCAAGCGCCATCTAC", "binding signal": "1.65 RPM ratio (pull-down/input)"}
{"sequence": "GATGATTGTTCTCCCAGCTGATGAATTTGTTATCTCGAGTAAACAAATTTTCCTAATCTTTCTGTTCAAGCGCCATCTAC", "binding signal": "7.03 RPM ratio (pull-down/input)"}
{"sequence": "GATGATTGTTCTCCCAGCTGATGAATTAACGGATTCGAGTAAACAAATTTTCCTAATCTTTCTGTTCAAGCGCCATCTAC", "binding signal": "0.29 RPM ratio (pull-down/input)"}
{"sequence": "GATGATTGTTCTCCCAGCTGATGAATTTTGTTCGTCGAGTAAACAAATTTTCCTAATCTTTCTGTTCAAGCGCCATCTAC", "binding signal": "1.45 RPM ratio (pull-down/input)"}
{"sequence": "GATGATTGTTCTCCCAGCTGATGAATTGCGCAACTCGAGTAAACAAATTTTCCTAATCTTTCTGTTCAAGCGCCATCTAC", "binding signal": "6.43 RPM ratio (pull-down/input)"}
{"sequence": "GATGATTGTTCTCCCAGCTGATGAATTTTCCCACTCGAGTAAACAAATTTTCCTAATCTTTCTGTTCAAGCGCCATCTAC", "binding signal": "0.213 RPM ratio (pull-down/input)"}
{"sequence": "GATGATTGTTCTCCCAGCTGATGAATTAAGTAATTCGAGTAAACAAATTTTCCTAATCTTTCTGTTCAAGCGCCATCTAC", "binding signal": "1.05 RPM ratio (pull-down/input)"}
{"sequence": "GATGATTGTTCTCCCAGCTGATGAATTTGATGAGTCGAGTAAACAAATTTTCCTAATCTTTCTGTTCAAGCGCCATCTAC", "binding signal": "0.974 RPM ratio (pull-down/input)"}
{"sequence": "GATGATTGTTCTCCCAGCTGATGAATTATTCCTATCGAGTAAACAAATTTTCCTAATCTTTCTGTTCAAGCGCCATCTAC", "binding signal": "0.365 RPM ratio (pull-down/input)"}
{"sequence": "GATGATTGTTCTCCCAGCTGATGAATTTTATTTGTCGAGTAAACAAATTTTCCTAATCTTTCTGTTCAAGCGCCATCTAC", "binding signal": "6.21 RPM ratio (pull-down/input)"}
{"sequence": "GATGATTGTTCTCCCAGCTGATGAATTCAAAACCTCGAGTAAACAAATTTTCCTAATCTTTCTGTTCAAGCGCCATCTAC", "binding signal": "0.276 RPM ratio (pull-down/input)"}
